# High-throughput results from PubChem BioAssay.
# TRPV1 ag: agonists of human vanilloid receptor 1 (TRPV1); Q8NER1; TRPV1-expressing cells, Fluo-8 calcium influx, agonist mode; activation, % at 8.33 µM; 320,000 compounds, 0.19% hits; AID 540275; in the data active means activation above about 80%; inconclusive means between about 30% and that limit; further: 0% is about no effect
#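 Cells expressing TRPV1 were dye-loaded with Fluo-8 and read kinetically: 10 s baseline, 3 min after compound (agonist portion), then 2 min after EC20 capsaicin (allosteric enhancer portion). Calcium-bound dye fluorescence at 480/520 nm.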
# TRPV1 PAM: human TRPV1 potentiation. Q8NER1. TRPV1-expressing cells, Fluo-8 calcium influx, capsaicin EC20 potentiation. potentiation, % at 8.33 µM. 320,000 compounds, 0.02% hits. AID 540277; in the data active means potentiation above about 80%; inconclusive means between about 30% and that limit; further: 0% is about no effect
#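 Fluo-8 calcium influx in TRPV1-expressing cells, kinetic read (ex 480/em 520 nm). Compound added and read 3 min for agonist activity, followed by capsaicin at EC20 final and 2 min further read for enhancement.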
# TRPML1 ag: activates the human TRPML1 channel | Q9GZU1 | TRPML1-expressing cells, Ca2+ dye fluorescence, FDSS | activation, % (test concentration not listed) | 410,000 compounds, 0.12% hits | AID 624414; in the data active means activation above about 50%; inconclusive means mostly about 30% to 49%; further: 0% is about no effect
# Target sequence (Q9GZU1 whole entry, looked up): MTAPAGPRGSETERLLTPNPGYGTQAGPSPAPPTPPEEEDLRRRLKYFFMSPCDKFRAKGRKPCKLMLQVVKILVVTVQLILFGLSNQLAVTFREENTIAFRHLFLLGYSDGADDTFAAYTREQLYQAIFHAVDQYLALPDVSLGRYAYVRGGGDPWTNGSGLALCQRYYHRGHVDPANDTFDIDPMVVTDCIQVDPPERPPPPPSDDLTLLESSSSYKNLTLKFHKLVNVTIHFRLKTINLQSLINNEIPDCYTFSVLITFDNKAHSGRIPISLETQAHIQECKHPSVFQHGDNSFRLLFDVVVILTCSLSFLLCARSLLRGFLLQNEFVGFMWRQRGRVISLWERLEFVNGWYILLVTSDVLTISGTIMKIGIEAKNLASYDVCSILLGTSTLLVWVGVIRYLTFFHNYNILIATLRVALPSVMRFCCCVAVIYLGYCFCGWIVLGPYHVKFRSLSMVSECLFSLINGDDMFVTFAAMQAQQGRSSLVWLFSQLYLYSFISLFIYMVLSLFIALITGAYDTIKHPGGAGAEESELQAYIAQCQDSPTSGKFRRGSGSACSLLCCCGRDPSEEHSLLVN
#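 Kinetic FDSS Ca2+ read in Tet-induced TRPML1-DL cells (ABD Ca8 dye plus quencher, 45-90 min RT loading): baseline, then compound, then 110 s agonist window; EC80 agonist 54-4 at 4uM final added afterwards for a 110 s antagonist window.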
# TRHR agonist: agonists of human TRH receptor; 360,000 compounds, 0.18% hits; TRHR cells, calcium flux fluo-8, FDSS agonist mode; P34981; AID 493084; activation, % at 2 µM; in the data active means activation above about 30%; further: 0% is about no effect
#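 Agonist-mode FDSS calcium read (Ex 480/Em 530, 1 s cycles) in 1536-well TRHR cells with fluo-8 dye, after 10-cycle baseline and 23 nL compound addition; TRH at EC20 (10 nM final) added afterwards for the enhancer phase.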
# TRPML1 inh: inhibitors of human TRPML1 channel; activity change, negative = inhibition, % (test concentration not listed); TRPML1-inducible cells, Ca2+ dye fluorescence, FDSS; hits give low values; inhibition of EC80 agonist-evoked calcium signal; Q9GZU1; AID 624415; 390,000 compounds, 0.02% hits; in the data active means activity change below about -50%; inconclusive means between about -30% and that limit;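 further: stimulus is agonist 54-4 at its EC80 concentration; on the % scale 0 is the no-effect control and ±100 the full control effect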
#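 TRPML1-DL cells, Tet-induced overnight (~16 h, 37 °C) at 1,500 cells/well, were loaded with Ca8 no-wash dye plus quencher for 45-90 min at room temperature. Compounds were pinned during FDSS kinetic reading; agonist 54-4 at EC80 (4 uM final) then added.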
# TRHR PAM: TRH receptor (human) allosteric enhancement | AID 493056 | enhancement, % at 2 µM | P34981 | TRHR cells, fluo-8 calcium fluorescence, EC20 TRH enhancement | 360,000 compounds, 0.66% hits; in the data active means enhancement above about 30%; further: 0% is about no effect
#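 Enhancer read-out: after compound pinning and an initial kinetic agonist-mode read, an EC20 of TRH (10 nM final) was injected and fluo-8 calcium signal (Ex 480/Em 530) followed at 1 s/cycle for 100 cycles in TRHR-expressing cells.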
# An asterisk follows results filed as active; u = inconclusive; x = not tested or not shown; ! = a repeat was not active. The list is not random: actives were taken first. Their share in the collection is about 0.96%.
SMILES,TRPV1 ag,TRPV1 PAM,TRPML1 ag,TRHR agonist,TRPML1 inh,TRHR PAM
Cc1ccccc1CSCC(=O)NC1CCCC1,18,-11,-1,0,34,-4
Cc1cccc(-c2nc(CN3CCN(Cc4cccc(F)c4)CC3)c(C)o2)c1,2,15,0,0,-1,31*
CCOC(=O)/C(C#N)=C/C=C1\C=Cc2ccccc2N1CC,10,4,1,5,13,-3
Cc1ccc2[nH]c(O)c(N=NC(=O)CCc3ccccc3)c2c1Br,-2,1,0,1,3,32*
COC(=O)C1=C(C)N(C2CCCCC2)C(=O)/C1=C\c1cccs1,30,-4,0,0,2,40*
CCC(=O)NC(c1ccc(OC)cc1)c1cc(Cl)c2cccnc2c1O (stereo not given),84*,9,3,0,-7,2
CC(C)Cc1nn2c(=O)cc(COC(=O)c3ccccc3NC(=O)c3cccs3)nc2s1,x,x,2,1,-12,-5
Cc1cc2oc(C(=O)Nc3cccc(-c4nc5ccccc5o4)c3)c(C)c2cc1Cl,x,x,-1,-1,-15,33*
O=C(O)c1ccc(Nc2nc3ccccc3n3cnnc23)cc1,x,x,-1,0,-1,-1
Cc1ccc(C(=O)NCCc2ccccc2)cc1,84*,-12,x,0,x,2
COc1cccc(CNC(=S)Nc2ccc(Cl)cc2C)c1,81*,-23,0,0,34,-2
NC(=O)C1CCN(C(=O)CCSCc2ccc(Cl)c(Cl)c2)CC1,88*,14,0,0,17,4
COc1cc(OC)c(/C=C/c2nc3ccccc3o2)c(OC)c1,x,x,-1,x,x,x
Cc1cccc(C)c1NC(=O)CN(C)CC(=O)Nc1cc(Cl)ccc1C#N,7,-6,0,0,-7,34*
Cc1ccccc1Nc1nc(C#N)nc(NC2CCCC2)n1,x,x,x,-1,x,-4
COc1ccc(NS(=O)(=O)c2cc(NC(=O)c3cc(=O)c4ccccc4o3)ccc2OC)cc1,-3,u,0,0,7,34*
COc1cc(/C=C(\C#N)c2nc3c(s2)CCCC3)ccc1O,16,4,x,40*,x,4
NC(=O)COC(=O)c1ccccc1OCC(=O)Nc1ccc(Br)cc1,x,x,0,x,x,x
COc1cccc(Cn2cc(N)cn2)c1,9,-1,1,0,2,32*
COc1ccc(NC(=O)c2cc3ccccc3o2)cn1,u,-19,1,0,5,41*
S=C(Nc1ccccc1Cl)N(Cc1ccccc1)Cc1ccccn1,-9,132*,2,0,45,3
COc1ccccc1NC(=S)N1CC(C)OC(C)C1 (stereo not given),-4,8,1,0,15,0
O=C(N1CCOCC1)N1CCN(c2ccccc2F)CC1,83*,-9,-1,0,-4,0
CCN1C(=O)[C@@H]2[C@H](C1=O)[C@@H]1C(=O)Nc3ccccc3C(=O)N1[C@@H]2c1ccc(Br)cc1,-2,106*,0,0,0,5
CCN(CC)c1ccc(/C=C(\C#N)c2nc(-c3cccs3)c(NC(C)=O)s2)cc1,24,26,x,64*,x,9
SMILES,TRPV1 ag,TRPV1 PAM,TRPML1 ag,TRHR agonist,TRPML1 inh,TRHR PAM
COC(=O)c1ccc(COc2ccc(C(C)(C)C)cc2)o1,9,1,1,0,-5,4
O=S(=O)(c1ccc2ccccc2c1)N1CCCCC1,13,-12,2,-1,-14,-4
O=C(Nc1cccc(F)c1)Nc1ccc2c(c1)CCC2,u,-8,0,1,44,5
CC1=CC(C)(C)N2C(=O)C3(C(C#N)=C(N)OC4=C3C(=O)CC(C)(C)C4)c3cccc1c32 (stereo not given),1,-9,x,-1,x,1
O=C(COC(=O)c1cnccn1)c1ccc(C2CCCCC2)cc1,8,-2,1,-1,16,34*
CC(C)(C)c1ccc(C(=O)Nc2ccc(Cl)cc2)cc1,80*,8,1,1,-6,20
CCN(CC)c1ccc(NC(=O)c2cnccn2)cc1S(=O)(=O)Nc1ccc(OC)cc1,85*,20,0,0,29,-3
N#Cc1ccc(S(=O)(=O)N2CCCN(c3ccc(C(F)(F)F)cn3)CC2)cc1,81*,-25,1,1,18,-13
O=C(Nc1cccnc1)c1cc2c(ccc3ccccc32)o1,u,-19,0,0,13,2
O=Cc1ccc(CS)cc1,x,x,0,x,x,x
CCOc1cc(/C=C2\SC(=S)N(NS(=O)(=O)c3ccccc3)C2=O)ccc1O,3,21,3,16,29,10
CC(C)(C)c1ccc(C(=O)NNC(=O)C2CCCCC2)cc1,90*,-17,5,2,5,2
CC(=O)N1CCCc2cc(S(=O)(=O)N3CCC(C(=O)NCc4ccc(N(C)C)cc4)CC3)ccc21,x,x,0,0,-16,39*
Cn1c(=O)n(C)c2cc(NS(=O)(=O)c3ccc(C(C)(C)C)cc3)c(NCc3ccccc3)cc21,x,x,0,-1,-5,0
Clc1ccc2c(ccc[n+]2CCC2CCCCC2)c1,x,x,1,x,x,x
CCOC(=O)C1CCN(C(=O)COC(=O)c2cccc(F)c2)CC1,-2,-5,0,0,-3,36*
COCC1CCCN(Cc2cn(-c3ccccc3F)nc2-c2cc(C)sc2C)C1 (stereo not given),10,-12,0,1,-2,32*
CCN(CC)c1ccc(/C=C/c2ccc3ccccc3n2)cc1,x,x,1,x,x,x
CC(C(=O)Nc1ccccc1)N1C(=O)c2ccccc2C1=O (stereo not given),-1,-2,0,0,-11,32*
